Screening data as filed in PubChem BioAssay.
Cruzain inh noDet: cruzain (T. cruzi) inhibition without detergent. P25779. purified cruzain, Z-FR-AMC fluorescence, no detergent. Potency, µM, inactives show max response, negative = inhibition, usual class: inhibitors. 200,000 tested, 2.3% active. AID 1476;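 also: plate controls were enzyme without inhibitor for no effect and buffer without enzyme for full effect; nearly all actives have a fitted effect of over 40% in size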
Target sequence (P25779 123-467 limits assumed): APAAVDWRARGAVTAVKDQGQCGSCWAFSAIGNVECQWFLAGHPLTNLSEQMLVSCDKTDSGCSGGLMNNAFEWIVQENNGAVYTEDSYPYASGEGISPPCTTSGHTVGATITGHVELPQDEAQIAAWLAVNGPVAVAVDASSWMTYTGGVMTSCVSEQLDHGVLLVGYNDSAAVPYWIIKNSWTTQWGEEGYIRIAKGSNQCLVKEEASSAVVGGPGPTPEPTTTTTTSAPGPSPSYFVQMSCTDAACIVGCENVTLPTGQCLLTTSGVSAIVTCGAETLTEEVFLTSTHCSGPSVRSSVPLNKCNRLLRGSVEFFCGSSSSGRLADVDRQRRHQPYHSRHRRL
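Detergent-free condition (0.00005% Triton X-100) in acetate buffer pH 5.5 with DTT. 1.5 nM enzyme and compound were pre-mixed 15 min, then 2 uM Z-FR-AMC substrate added; reaction progress from fluorescence change between first and third reads (60 s).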
Cruzain inh Det: cruzain (T. cruzi) inhibition with detergent. P25779. purified cruzain, Z-FR-AMC fluorescence, 0.01% Triton. Potency, µM, inactives show max response, negative = inhibition, actives largely listed as inhibitors. 200,000 tested, 0.43% active. AID 1478;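 also: plate controls were neutral wells for no effect and buffer without enzyme for full effect; nearly all actives have a fitted effect of over 40% in size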
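Purified cruzain (1.5 nM final) was preincubated with compounds for 15 min at room temperature in 100 mM sodium acetate pH 5.5, 5 mM DTT, 0.01% Triton X-100. Reaction started with 2 uM Z-FR-AMC; AMC fluorescence change over 60 s gave activity.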
* marks the source's active call; other numbers are inactive results. Hits are enriched below; roughly 2.6% of the tested compounds scored in any of these assays. Calls follow the shape of the dose curve; as a rule, active = well fitted curve in the direction sought with a large enough effect; inconclusive = small, poorly fitted or top-dose-only effect, or another doubt; inactive = no such curve, though single readings can be large; an effect the other way counts as inactive or inconclusive. Potency is read from the fitted curve at half-maximal effect.

`CCOc1ccccc1OCC(=O)Nc1ccc(N2CCCCC2)cc1` gave Cruzain inh noDet -5% and Cruzain inh Det 2%.
For O=C(N/N=C/c1ccccc1Br)c1ccc(CSc2cccc3cccnc23)cc1 the results were Cruzain inh noDet 10µM* and Cruzain inh Det 1%.
Screening O=C(O)C=Cc1ccc(Cn2ccnc2)cc1 returned Cruzain inh noDet 3% and Cruzain inh Det 3%.
O=C1c2[nH]nc(-c3ccc(Br)cc3)c2C(c2cccc(O)c2)N1c1ccc(Cl)cc1 (stereo unspecified) was read as Cruzain inh noDet inconclusive and Cruzain inh Det -5%.
Screening CNc1nc(OCC(F)(F)F)nc(N2CCOCC2)n1 returned Cruzain inh noDet -3% and Cruzain inh Det 3%.
`COc1ccc(NC(=O)C2CCN(S(=O)(=O)c3c(C)noc3/C=C/c3ccco3)CC2)cc1` gave Cruzain inh noDet -2% and Cruzain inh Det -27%.
`CCc1ccc(NC(=O)CSc2ccc3nc(-c4ccc(OC)cc4)cn3n2)cc1` gave Cruzain inh noDet inconclusive and Cruzain inh Det 1%.
`CCOC(=O)CSc1nc2c(c(-c3ccc(C)o3)c1C#N)CCCC2` gave Cruzain inh noDet 23% and Cruzain inh Det -11%.
For COc1ccc(-c2nc(-c3ccc(Br)o3)no2)cc1 the results were Cruzain inh noDet -21% and Cruzain inh Det 6%.
COc1ccccc1[C@@H]1C(c2ccccc2)=NN(c2ccc(Br)cc2)[C@H]1C(=O)N1CCOC1=O was read as Cruzain inh noDet 18µM* and Cruzain inh Det 0%.
`Cc1cc(C)c2c(CC(=O)Nc3c(C(=O)Nc4ccc(Cl)cc4)oc4ccccc34)coc2c1` gave Cruzain inh noDet -25% and Cruzain inh Det -2%.
COC(=O)c1n[nH]c2ccccc12 was read as Cruzain inh noDet 14% and Cruzain inh Det -3%.
`C/C=C1\C(=O)C[C@H]2[C@@H]3CCC4=CC(=O)CC[C@]4(C)[C@H]3CC[C@]12C` gave Cruzain inh noDet -1% and Cruzain inh Det -9%.
S=C=S was read as Cruzain inh noDet 3% and Cruzain inh Det 1%.
Screening Cc1ccc(-c2nnn(CC(=O)N(c3ccc(F)cc3)C(C(=O)NC3CCCC3)c3ccco3)n2)o1 (stereo unspecified) returned Cruzain inh noDet 10µM* and Cruzain inh Det 2%.
[CH3][Hg][Cl] was read as Cruzain inh noDet 4% and Cruzain inh Det 4%.
Screening COc1cc(-c2cc(OC)c3c(C)oc(C)c3c(=O)c2)ccc1OC(=O)c1cccc(C)c1 returned Cruzain inh noDet inconclusive and Cruzain inh Det -11%.
CCCCn1c(Nc2ccccc2)nc2ccccc21 was read as Cruzain inh noDet -5% and Cruzain inh Det 1%.
Screening O=C1CN(C(=O)c2c(F)cccc2Cl)C(c2ccc(F)cc2)c2cc(Br)ccc2N1 (stereo unspecified) returned Cruzain inh noDet -7% and Cruzain inh Det -8%.
Screening COCC(=O)N1CCC2(CC1)CCN(C(c1ccccc1)c1ccccc1)CC2 returned Cruzain inh noDet -3% and Cruzain inh Det 3%.
For O=[N+]([O-])c1cccc(-c2ccc(/C=N/n3c(-c4ccccc4)n[nH]c3=S)o2)c1 the results were Cruzain inh noDet 16µM* and Cruzain inh Det -4%.
For CC(/C=C/c1ccccc1)=N\Nc1nc(-c2ccccc2)cs1 the results were Cruzain inh noDet 25µM* and Cruzain inh Det 0%.
COc1ccc(OC)c(CNC(=O)C2CCN(S(=O)(=O)c3ccc4[nH]c(=O)oc4c3)CC2)c1 was read as Cruzain inh noDet -6% and Cruzain inh Det -2%.
Screening Cc1nc(SCC(=O)c2cc3ccccc3oc2=O)c(C#N)c(C)c1C(=O)Nc1ccccc1 returned Cruzain inh noDet 13µM* and Cruzain inh Det -6%.
COc1ccccc1C(=O)NCCc1nc2ccccc2n1C was read as Cruzain inh noDet 10µM* and Cruzain inh Det inconclusive.
Screening CSCCC(NC=O)C(=O)NC(CC(C)C)C(=O)NC(Cc1ccccc1)C(=O)O (stereo unspecified) returned Cruzain inh noDet 5% and Cruzain inh Det 5%.
Screening N#Cc1cc2ccccc2nc1SCC(=O)Nc1ccc(S(=O)(=O)N2CCCC2)cc1 returned Cruzain inh noDet inconclusive and Cruzain inh Det -4%.
`CCN(CC)c1ccc(/C=N/N(c2ccccc2)c2ccccc2)c(O)c1` gave Cruzain inh noDet inconclusive and Cruzain inh Det -4%.
Screening COC(=O)c1cc(C)sc1NC(=O)c1cccnc1 returned Cruzain inh noDet -2% and Cruzain inh Det -1%.
`COc1ccc(CNC(=O)Cc2c(C)c3cc4c(C)coc4cc3oc2=O)cc1` gave Cruzain inh noDet -6% and Cruzain inh Det 0%.
For Cc1cc(C)c(NC(=O)C(C)OC(=O)c2cc(Br)c(Br)s2)c(C)c1 (stereo unspecified) the results were Cruzain inh noDet 25µM* and Cruzain inh Det -1%.
For CCN(CC)c1ccc(NC(=O)CCCN2C(=O)C(c3ccccc3)Oc3cccnc32)c(C)c1 (stereo unspecified) the results were Cruzain inh noDet -2% and Cruzain inh Det 0%.
`CC(=O)Oc1c2c(c(CC=C(C)C)c3c1C(=O)C1=CC4CC5C(C)(C)OC(C/C=C(\C)C(=O)O)(C4=O)[C@]15O3)OC(C)(CCC=C(C)C)C=C2` (stereo partly specified) gave Cruzain inh noDet 27% and Cruzain inh Det -13%.
For COc1ccccc1OCC(=O)Nc1cc(-c2ccc(C)cc2)no1 the results were Cruzain inh noDet -6% and Cruzain inh Det -8%.
CCOc1ccc(-c2nnc(SCC(=O)NCc3ccc(Cl)cc3)o2)cc1 was read as Cruzain inh noDet 20µM* and Cruzain inh Det 25µM*.
`O=C(Nc1nc2c(ccc3ccccc32)s1)c1ccco1` gave Cruzain inh noDet -20% and Cruzain inh Det -12%.
CCCCNC(=O)CSc1nc2ccccc2c(=O)n1Cc1ccc2c(c1)OCO2 was read as Cruzain inh noDet 20µM* and Cruzain inh Det 6%.
Cc1ccc(NC(=O)c2ccc(OC(=O)CCN3C(=O)c4ccccc4C3=O)cc2)cc1 was read as Cruzain inh noDet inconclusive and Cruzain inh Det 2%.
For C/C=C(\C)[C@H](O)C[Si](C)(C)c1ccccc1 the results were Cruzain inh noDet -9% and Cruzain inh Det 0%.
Screening Cn1c(=O)c(C(=O)c2ccccc2)nc2ccccc21 returned Cruzain inh noDet -7% and Cruzain inh Det -2%.
O=C(Nc1ccc2c(c1)OCO2)Nc1ccc(Cl)cc1Cl was read as Cruzain inh noDet 25µM* and Cruzain inh Det 6%.
